Laboratory results reported in PubChem BioAssay (NCI).
Compounds without any hit were thinned out: in the full panel of roughly 83,000, 20% have a hit.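 Treatment: one concentration, 48 hours, 96-well format. Scoring: percent growth, with anything below 10 considered active.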 A number with no mark means an inactive call. The source made the active and inactive calls.

How the values were obtained:
Experiment in all cases: NCI-60 one-dose screen, 48 h (100 = growth as untreated, 0 = no growth, -100 = all killed)
Details in all cases: 10 µM unless noted
[1] = tested on: HCT-15 colon
[2] = tested on: HT29 colon
[3] = tested on: SNB-75 CNS
[4] = tested on: SNB-19 CNS
[5] = tested on: U251 CNS
[6] = tested on: PC-3 prostate
[7] = tested on: SK-MEL-5 melanoma
[8] = tested on: UACC-62 melanoma
[9] = tested on: LOX IMVI melanoma
[10] = tested on: SK-MEL-28 melanoma
[11] = tested on: SK-MEL-2 melanoma
[12] = tested on: EKVX NSCLC
[13] = tested on: SN12C renal
[14] = tested on: UO-31 renal
[15] = tested on: TK-10 renal
[16] = tested on: ACHN renal
[17] = tested on: CAKI-1 renal
[18] = tested on: A498 renal
[19] = tested on: CCRF-CEM leukemia
[20] = tested on: MOLT-4 leukemia

Structure (SMILES) | growth [1] | growth [2] | growth [3] | growth [4] [%] | growth [5] | growth [6] [%] | growth [7] | growth [8] [%] | growth [9] [%] | growth [10] [%] | growth [11] [%] | growth [12] [%] | growth [13] [%] | growth [14] [%] | growth [15] [%] | growth [16] [%] | growth [17] [%] | growth [18] | growth [19] | growth [20]
COc1cc(C2=NN(C(C)=O)C(c3cc(OC)c(OC)c(OC)c3)C2)ccc1O (centres undefined) | 4.31% (active) | 8.21% (active) | 4.64% (active) | 34.9 | 7.85% (active) | 13.1 | 6.65% (active) | 15.3 | 34.7 | 68.2 | 37.9 | 34.8 | 34.2 | 31.8 | 47.5 | 30.5 | 46.4 | -14.4% (active) | -16.5% (active) | 0.196% (active)
C=C(C)[C@@H]1CC[C@]2(C(=O)N3CCN(C)CC3)CC[C@]3(C)[C@H](CC[C@@H]4[C@@]5(C)C/C(=C/c6cccnc6)C(=O)C(C)(C)[C@@H]5CC[C@]43C)[C@@H]12 | 44.5% | 20.9% | 79.7% | 68.7 | 52.3% | 18.6 | 68.6% | 81.4 | 78.7 | 83.1 | 82.8 | 83.8 | 57.6 | 57.2 | 101 | 71.7 | 79.8 | – | 28.9% | 14.9%
NS(=O)(=O)c1ccc(Cn2c(SCC(=O)N/N=C/c3ccccc3O)nc3ccccc3c2=O)cc1 | 75% | 86.3% | 84.3% | 55.6 | 43.1% | 67.9 | 58.1% | 38.1 | 16.1 | 57.7 | 36.6 | 60.1 | 56.2 | 61 | 53.8 | 72.3 | 54.2 | – | 23.2% | 20.8%
C[C@H]1[C@H](C)CC[C@]2(C(=O)NCC#CCN3CCN(C)CC3)CC[C@]3(C)C(=CC[C@@H]4[C@@]5(C)Cc6c([nH]c7ccccc67)C(C)(C)[C@@H]5CC[C@]43C)[C@H]12 | 47% | 19.3% | 90.1% | 83.2 | 64.3% | 69.8 | 88.5% | 101 | 70.9 | 82.3 | 105 | 86.5 | 81.2 | 67.6 | 88.8 | 96.3 | 91.9 | – | 66.7% | 44.6%
COc1cc(NCCCCCNC(C)(C)C)c2ncccc2c1 | 91.2% | 85.9% | 53.2% | 91.7 | 100% | 76.4 | 100% | 89.6 | 93.7 | 107 | 113 | 95.9 | 86.7 | 75.8 | 95.7 | 104 | 78.7 | 103% | 51.8% | 105%
C=CCn1c(-c2ccc(-c3nc4ccc(C)cc4[nH]3)cc2)n[nH]c1=S | 99.2% | 105% | 104% | 102 | 101% | 101 | 89.5% | 95.8 | 98.3 | 100 | 112 | 94.5 | 96.4 | 89.7 | 133 | 99.6 | 93.6 | 94.5% | 87.3% | 96.9%
Fc1ccc(-c2cn3c(nc4ccccc43)c(-c3ccccc3)n2)cc1 | 94% | 78.4% | 68.9% | 103 | 91.5% | 85 | 88.6% | 78.9 | 106 | 185 | 109 | 108 | 89.2 | 80.4 | 113 | 92.7 | 84.9 | 111% | – | 92.4%
COCCCN1CC(O)=C(c2nc(-c3ccc(C)cc3)cs2)C1=N | 110% | 128% | 154% | 98.6 | 100% | 94.3 | 103% | 103 | 102 | 159 | 113 | 97.3 | 92.9 | 80.6 | 138 | 111 | 96.1 | 93.3% | – | 86.4%
C=C(C)[C@@H]1CC[C@]2(C(=O)N[C@@H](Cc3ccccc3)C(=O)OC)CC[C@]3(C)[C@H](CC[C@@H]4[C@@]5(C)CCC(=O)C(C)(C)[C@@H]5CC[C@]43C)[C@@H]12 | 94% | 70.1% | 87.1% | 104 | 85.2% | 52.3 | 95.2% | 56.9 | 73.9 | 97.9 | 75.8 | 85.4 | 95.3 | 75.7 | 90.9 | 90.5 | 45.5 | 84% | 84.7% | 64.6%
Cc1ccc(-n2nc3c(c(C#N)c2=O)CC(c2ccccc2[N+](=O)[O-])C([N+](=O)[O-])=C3O)cc1 (centres undefined) | 84.1% | 113% | 80.1% | 92.3 | 91.3% | 88.3 | 87.5% | 78.3 | 82.9 | 98.4 | 98.8 | 77.1 | 91.8 | 61.8 | 115 | 86.4 | 77.4 | 95.9% | 88.2% | 87.6%
CCOC(=O)c1cc(C(=O)c2ccc(OC)c(OC)c2)n2ccc(/C=C/c3cc[n+](CC(=O)c4ccc(OC)c(OC)c4)cc3)cc12 | 104% | 95.5% | 79.4% | 90.6 | 95.5% | 92.8 | 98% | 96.6 | 87.7 | 104 | 112 | 99.6 | 86.8 | 82.7 | 113 | 96.3 | 96.2 | 95.6% | 85.7% | 93.7%
COc1ccc(C(=O)c2nc3ccccc3n2CC(=O)c2ccc(Cl)cc2)cc1 | 17.4% | 16.1% | 1.37% (active) | 48.2 | 22.7% | 34.9 | 20.5% | 13.2 | 39.2 | 45.5 | 63.5 | 86 | 45.5 | 45.6 | 51.7 | 48.6 | 23.7 | 72.5% | 13.8% | 17.2%
Cc1ccc(-c2nc3ccccn3c2/C=C2/C(=O)Nc3cc(Cl)ccc32)cc1 | 53.3% | 66.5% | 61.8% | 87.5 | 96.4% | 70.1 | 71.9% | 74.1 | 53.8 | 91.8 | 87.7 | 91.9 | 77.5 | 62.5 | 120 | 92.3 | 62.6 | 98.2% | 56.2% | 53.4%
N=C1C(c2nc3ccccc3s2)=C(O)CN1c1cc(Cl)cc(Cl)c1 | 38.6% | 82.6% | 128% | 95.2 | 64.7% | 26.1 | 88.9% | 78.1 | 67 | 120 | 105 | 82.4 | 86.2 | 60.2 | 115 | 73.4 | 78 | 98.5% | – | 29.4%
COCc1cnccc1NC1CCCCCC1 | 107% | 90.7% | 98.1% | 104 | 103% | 98.1 | 101% | 98.7 | 100 | 110 | 107 | 102 | 99.4 | 86.3 | 94.1 | 108 | 94.4 | 84.4% | 101% | 94.4%
